Screening data (PubChem)
Hits are enriched below; roughly 1.1% of the tested compounds scored in any of these assays.
RPL19A TOR yeast – yeast TOR pathway RPL19A-GFP modulation. percent response vs DMSO, % at 10 µM. S. cerevisiae RPL19A-GFP strain, flow cytometry, 3 h; hits give low values. 330,000 compounds, 0.3% hits;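 active = percent response vs DMSO below 50%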;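 also: median channel GFP fluorescence of the barcoded RPL19A-GFP strain; lower means less RPL19A-GFP as with rapamycin TOR inhibition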
AGP1-GFP MLPCN – alters AGP1-GFP fluorescence in TOR pathway yeast screen; AID 2066; S. cerevisiae AGP1-GFP multiplex flow cytometry, 3 h; GFP as percent of DMSO wells; GFP response vs DMSO, % at 10 µM; 320,000 compounds, 0.02% hits;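 active = GFP response relative to DMSO above a set limit, near screen average plus 3 SD, cut at about 150% in these data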;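 also: median GFP channel fluorescence of the gated AGP1 strain per well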
CIT2 TOR yeast – modulators of TOR pathway CIT2-GFP in S. cerevisiae; AID 2029; GFP response vs DMSO, % at 10 µM; S. cerevisiae CIT2-GFP strain, flow cytometry, 3 h; 100 means same as DMSO wells; 320,000 compounds, 0.065% hits;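 active = GFP response relative to DMSO above a set limit, near the screen mean plus 3 SD, cut at about 150% in these data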;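 also: ratio of well median GFP fluorescence to mean of DMSO wells on the plate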
MEP2-GFP yeast – yeast TOR pathway MEP2-GFP modulation; S. cerevisiae MEP2-GFP strain, flow cytometry GFP, 3 h; 100% = DMSO control level; GFP response vs DMSO, % at 10 µM; 330,000 compounds, 0.51% hits; AID 2016;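 active = GFP response versus DMSO above a set limit, roughly screen mean plus 3 SD, cut at about 180% in these data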;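 also: median GFP fluorescence of the barcode-gated MEP2-GFP cells per well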
LAP4-GFP MLPCN – modulators of TOR pathway LAP4-GFP in S. cerevisiae. S. cerevisiae LAP4-GFP multiplex, flow cytometry GFP, 3 h; median GFP as percent of DMSO wells. GFP response vs DMSO, % at 10 µM. AID 2023. 320,000 compounds, 0.34% hits;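 active = GFP response vs DMSO above a set limit, about the screen mean plus 3 SD, cut at about 150% in these data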
VLA-4 inh – inhibition in a human VLA-4 binding assay | P13612 | VLA-4 expressing cells, ligand binding flow cytometry | inhibition, % (about 7 µM as worked out from the volumes in the protocol) | 330,000 compounds, 0.2% hits | AID 2557; in the data active = inhibition above about 50%
Target sequence (P13612 whole entry, looked up): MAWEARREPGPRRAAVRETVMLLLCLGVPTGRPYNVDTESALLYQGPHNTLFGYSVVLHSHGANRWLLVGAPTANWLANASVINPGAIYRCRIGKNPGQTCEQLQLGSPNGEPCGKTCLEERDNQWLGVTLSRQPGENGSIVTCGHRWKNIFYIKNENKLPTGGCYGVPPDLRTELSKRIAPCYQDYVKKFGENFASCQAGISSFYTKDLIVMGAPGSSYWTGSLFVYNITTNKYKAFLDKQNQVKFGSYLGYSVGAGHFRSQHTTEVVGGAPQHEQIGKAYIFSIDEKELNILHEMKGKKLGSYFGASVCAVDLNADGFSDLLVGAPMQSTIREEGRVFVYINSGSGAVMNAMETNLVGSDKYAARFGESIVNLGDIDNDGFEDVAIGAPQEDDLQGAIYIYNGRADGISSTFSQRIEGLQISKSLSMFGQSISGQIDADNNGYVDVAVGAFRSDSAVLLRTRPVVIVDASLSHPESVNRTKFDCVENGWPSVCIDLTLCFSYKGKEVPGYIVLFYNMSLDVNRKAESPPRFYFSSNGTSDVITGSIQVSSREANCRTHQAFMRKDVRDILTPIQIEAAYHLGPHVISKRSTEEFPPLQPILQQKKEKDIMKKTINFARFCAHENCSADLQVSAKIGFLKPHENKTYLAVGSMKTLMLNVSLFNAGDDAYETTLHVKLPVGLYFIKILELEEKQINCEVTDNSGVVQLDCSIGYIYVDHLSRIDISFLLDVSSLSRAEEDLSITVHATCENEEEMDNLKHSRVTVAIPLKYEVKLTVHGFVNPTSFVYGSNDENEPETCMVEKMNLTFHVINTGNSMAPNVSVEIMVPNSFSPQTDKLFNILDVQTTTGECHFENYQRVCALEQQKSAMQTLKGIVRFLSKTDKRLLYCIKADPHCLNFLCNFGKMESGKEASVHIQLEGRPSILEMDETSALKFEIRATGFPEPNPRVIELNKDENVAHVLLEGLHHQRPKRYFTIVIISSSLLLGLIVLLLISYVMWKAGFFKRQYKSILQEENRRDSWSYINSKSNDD
LAP4-GFP pick2 – yeast LAP4-GFP modulation, second cherry pick. shares compounds with LAP4-GFP MLPCN. S. cerevisiae LAP4-GFP strain, flow cytometry GFP, 3 h. GFP response vs DMSO, % at 10 µM. 590 compounds, 20% hits. AID 2621;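 active = GFP signal as percent of the solvent control above about 150%, meaning raised reporter expression, limit read from the data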
MEP2 cherry2 – second confirmation of modulators of TOR reporter MEP2-GFP in yeast | shares compounds with LAP4-GFP MLPCN | GFP response vs DMSO, % at 10 µM | 590 compounds, 10% hits | S. cerevisiae MEP2-GFP strain, flow cytometry GFP, 3 h;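 active = GFP signal above 150% of the solvent control wells, that is a rise of more than half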;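 also: median channel GFP fluorescence of all gated yeast cells per well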
RPL19A GFP CP2 – reconfirmed modulator of RPL19A-GFP TOR reporter in yeast. shares compounds with LAP4-GFP MLPCN. S. cerevisiae RPL19A-GFP strain, flow cytometry GFP, 3 h; hits give low values; 100% means same as DMSO wells. GFP response vs DMSO, % at 10 µM. AID 2623. 590 compounds, 3% hits;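 active = under 65% GFP response relative to DMSO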;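 also: median GFP channel fluorescence per well over the all cells gate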
CIT2-GFP pick2 – second confirmation of modulators of TOR reporter CIT2-GFP in yeast; shares compounds with LAP4-GFP MLPCN; S. cerevisiae CIT2-GFP strain, flow cytometry GFP, 3 h; DMSO control wells read 100%; GFP response vs DMSO, % at 10 µM; 590 compounds, 8% hits; AID 2624;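 active = GFP response vs DMSO above about 150%, limit read from the data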;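 also: median green fluorescence per well over all gated yeast cells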
AGP1 GFP CP2 – reconfirmed modulator of AGP1-GFP TOR reporter in yeast | shares compounds with LAP4-GFP MLPCN | S. cerevisiae AGP1-GFP strain, flow cytometry GFP, 3 h | percent response vs DMSO, % at 10 µM | 590 tested, under 10 active | AID 2643;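 active = over 150 percent of DMSO response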;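 also: median GFP channel fluorescence over all cells without mother daughter split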
Yeast autofluor – counter-screen for compound autofluorescence in yeast s288c cells. AID 2757. 610 tested, under 10 active. fluorescence change (kMESF span) at 33 µM. shares compounds with LAP4-GFP MLPCN. S. cerevisiae s288c, 520 nm autofluorescence, flow cytometry, 3 h; hits give high values; zero means same as solvent-only cells;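 active = fluorescence span over the dose series, or activity score, above about 33, limit read from the data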
Of the large screens only hits and unclear results are named; the others gave an inactive call (follow-up assays come after a bar, where shown).

Cc1[nH]c(=O)[nH]c(=O)c1S(=O)(=O)Nc1cccc([N+](=O)[O-])c1C	none
CC(C)[C@H](NS(=O)(=O)c1cccc(Cl)c1)C(=O)OCC(=O)NC(=O)CN1CCCC1=O	none
O=[N+]([O-])c1cc(CN2CCN(c3cccc(C(F)(F)F)c3)CC2)c2cccnc2c1O	LAP4-GFP MLPCN 214 (no result: AGP1-GFP MLPCN) | Yeast autofluor inactive
O=C(OC1CSc2nc3ccccc3n2C1)c1ccco1 (configuration not stated)	RPL19A TOR yeast 18, MEP2-GFP yeast 283 | LAP4-GFP pick2 inactive | MEP2 cherry2 inactive | RPL19A GFP CP2 inactive | CIT2-GFP pick2 inactive | AGP1 GFP CP2 inactive
CC(=O)Oc1cccc(N2C(=O)c3cccc4c([N+](=O)[O-])ccc(c34)C2=O)c1	MEP2-GFP yeast 227, LAP4-GFP MLPCN 178 | LAP4-GFP pick2 177 | MEP2 cherry2 281 | RPL19A GFP CP2 inactive | CIT2-GFP pick2 225 | AGP1 GFP CP2 inactive | Yeast autofluor inactive
COc1cccc(-n2nnc3c(=O)n(CC(=O)OCc4ccccc4)cnc32)c1	none
O=C(CSc1n[nH]c(-c2ccncc2)n1)Nc1ccc(Cl)c(C(=O)O)c1	none
COC(=O)c1cccc(Oc2cccc(Cl)n2)c1	none
Cc1ccccc1C(=O)NNC(=S)NC(=O)c1ccc(Cl)cc1Cl	LAP4-GFP MLPCN 182 | Yeast autofluor inactive
CN(C)c1ccc(-c2c(-c3ccc4c(c3)OCO4)noc2-c2ccsc2)cn1	LAP4-GFP MLPCN 155 | LAP4-GFP pick2 inactive | MEP2 cherry2 inactive | RPL19A GFP CP2 inactive | CIT2-GFP pick2 inactive | AGP1 GFP CP2 inactive
O=C1C=CC(=O)N1Cc1ccccc1	LAP4-GFP MLPCN 159, VLA-4 inh 54 | LAP4-GFP pick2 inactive | MEP2 cherry2 inactive | RPL19A GFP CP2 inactive | CIT2-GFP pick2 inactive | AGP1 GFP CP2 inactive
C[C@@]12C(=O)OC(=O)[C@]1(C)C1CCC2O1	LAP4-GFP MLPCN 189 | LAP4-GFP pick2 213 | MEP2 cherry2 inactive | RPL19A GFP CP2 inactive | CIT2-GFP pick2 inactive | AGP1 GFP CP2 inactive | Yeast autofluor inactive
O=C1C=C(c2ccc3ncccc3c2)C[C@@H](c2ccc(Cl)cc2)C1	LAP4-GFP MLPCN 151 | LAP4-GFP pick2 inactive | MEP2 cherry2 inactive | RPL19A GFP CP2 inactive | CIT2-GFP pick2 inactive | AGP1 GFP CP2 inactive
Cc1cc(-c2ccco2)c(C#N)c2nc3ccccc3n12	none | LAP4-GFP pick2 inactive | MEP2 cherry2 inactive | RPL19A GFP CP2 inactive | CIT2-GFP pick2 inactive | AGP1 GFP CP2 inactive
O=C(COC(=O)c1ccccc1NCCO)Nc1cccc(S(=O)(=O)NC2=NCCCCC2)c1	none
Cc1cccc(Oc2ncnc(N)c2[N+](=O)[O-])c1	none
Cc1ccc(/C=C/C(=O)c2ccc([N+](=O)[O-])o2)cc1	LAP4-GFP MLPCN 175.6 | Yeast autofluor inactive
